Potency, activation and activity change, negative = inhibition data for 23 compounds are collected here from PubChem BioAssay (NCATS).

Each structure is given as a SMILES string. Inconclusive results are not listed. A number with no mark means an inactive call. Calls of active or inactive are those of the source. The call rests on the fitted dose curve; in most records, active means well fitted curve in the direction sought with a large enough effect; inconclusive means small, poorly fitted or top-dose-only effect, or another doubt; inactive means no such curve, though single readings can be large; an effect the other way counts as inactive or inconclusive.

Experiment [1] has as its target Rap guanine nucleotide exchange factor 3 (Homo sapiens) (UniProt O95398). The experiment in a line: Confirmatory qHTS for antagonist of cAMP-regulated guanine nucleotide exchange factor 3 (EPAC1) (AID 1645880). Further: nearly all actives have a fitted effect of over 55% in size. Further: potency means the concentration at half of the fitted maximal effect. Put shortly:
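Nucleotide exchange uses 100 nM EPAC1, 250 nM RAP1B-BODIPY-GDP and 50 uM GDP, with compounds in a concentration-titration series. After 5 min at room temperature, fluorescence (480 nm ex/540 nm em) is read every 5 min for 30 min. Data are normalized to control ATA and DMSO.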
For orientation: In qHTS, concentration-response curves come from the screen itself.

The target is the same in experiment [2]. The experiment in a line: Confirmatory qHTS for agonist of cAMP-regulated guanine nucleotide exchange factor 3 (EPAC1) (AID 1645881).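 Further: EPAC1 catalysed release of BODIPY-GDP from Rap1B seen as fluorescence loss; 100% = effect of cAMP agonist control; nearly all actives have a fitted effect of over 75% in size.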
For experiment [3], the target named is Rap guanine nucleotide exchange factor 4 (Homo sapiens) (UniProt Q8WZA2). The experiment in a line: Confirmatory qHTS for agonist of cAMP-regulated guanine nucleotide exchange factor 4 (EPAC2) (AID 1645884).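 Further: nucleotide exchange releases bodipy-GDP from Rap1 and this lowers its fluorescence; on the % scale 0 is the no-effect control and ±100 the full control effect; nearly all actives have a fitted effect of over 65% in size.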
The target is the same in experiment [4]. The experiment in a line: Confirmatory qHTS for antagonist of cAMP-regulated guanine nucleotide exchange factor 4 (EPAC2) (AID 1645885). Further: nearly all actives have a fitted effect of over 25% in size. Further: potency means the concentration at half of the fitted maximal effect. On activity change, negative = inhibition: on the % scale 0 is the no-effect control and ±100 the full control effect.
Experiment [5] deals with Rap guanine nucleotide exchange factor 3 (Homo sapiens) (UniProt O95398). The experiment in a line: Counterscreen qHTS for antagonist of cAMP-regulated guanine nucleotide exchange factor 3 (EPAC1) (AID 1645888).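 Further: fluorescence loss as bound BODIPY-GDP is released from Rap1B; % of control where 0% means no effect.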 An outline of the steps: (§1)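 Measured: fluorescence of BODIPY-GDP bound to Rap1B, which falls as exchange proceeds. Conditions include 50 uM competing GDP, 5 and 30 min reads, and a later cAMP challenge for antagonist detection.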
A general note: The purpose of a counterscreen is to sort out artefacts and off-target activity.

The target is the same in experiment [6]. The experiment in a line: Counterscreen qHTS for agonist of cAMP-regulated guanine nucleotide exchange factor 3 (EPAC1) (AID 1645889). Further: nearly all actives have a fitted effect of over 40% in size. Further: potency means the concentration at half of the fitted maximal effect. On activation: % of control where 0% means no effect. Put shortly: as §1

Chain of Rap guanine nucleotide exchange factor 3 (Homo sapiens) (O95398 whole entry, looked up): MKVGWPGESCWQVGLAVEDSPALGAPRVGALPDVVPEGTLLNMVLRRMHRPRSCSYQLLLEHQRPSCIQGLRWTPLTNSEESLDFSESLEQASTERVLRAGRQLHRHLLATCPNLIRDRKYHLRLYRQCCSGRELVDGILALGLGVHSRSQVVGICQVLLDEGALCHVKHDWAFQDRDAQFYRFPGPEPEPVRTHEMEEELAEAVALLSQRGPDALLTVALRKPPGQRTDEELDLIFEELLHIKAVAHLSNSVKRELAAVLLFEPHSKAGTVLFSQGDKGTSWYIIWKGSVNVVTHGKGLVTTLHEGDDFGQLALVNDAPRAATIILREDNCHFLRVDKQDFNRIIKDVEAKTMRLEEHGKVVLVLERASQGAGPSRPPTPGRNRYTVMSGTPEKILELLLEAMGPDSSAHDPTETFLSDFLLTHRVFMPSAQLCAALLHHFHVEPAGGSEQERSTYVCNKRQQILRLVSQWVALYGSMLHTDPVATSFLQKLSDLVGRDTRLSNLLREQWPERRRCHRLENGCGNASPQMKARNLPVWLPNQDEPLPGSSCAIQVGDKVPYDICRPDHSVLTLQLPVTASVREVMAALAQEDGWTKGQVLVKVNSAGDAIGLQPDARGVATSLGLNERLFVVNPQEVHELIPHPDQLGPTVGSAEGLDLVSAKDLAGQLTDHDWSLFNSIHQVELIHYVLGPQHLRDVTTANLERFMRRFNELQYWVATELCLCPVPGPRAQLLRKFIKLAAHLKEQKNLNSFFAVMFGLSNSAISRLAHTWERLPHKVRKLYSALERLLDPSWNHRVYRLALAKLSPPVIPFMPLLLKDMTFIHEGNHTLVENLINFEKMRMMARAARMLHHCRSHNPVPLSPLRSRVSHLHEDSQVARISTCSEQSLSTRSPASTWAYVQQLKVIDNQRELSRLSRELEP
Chain of Rap guanine nucleotide exchange factor 4 (Homo sapiens) (Q8WZA2 whole entry, looked up): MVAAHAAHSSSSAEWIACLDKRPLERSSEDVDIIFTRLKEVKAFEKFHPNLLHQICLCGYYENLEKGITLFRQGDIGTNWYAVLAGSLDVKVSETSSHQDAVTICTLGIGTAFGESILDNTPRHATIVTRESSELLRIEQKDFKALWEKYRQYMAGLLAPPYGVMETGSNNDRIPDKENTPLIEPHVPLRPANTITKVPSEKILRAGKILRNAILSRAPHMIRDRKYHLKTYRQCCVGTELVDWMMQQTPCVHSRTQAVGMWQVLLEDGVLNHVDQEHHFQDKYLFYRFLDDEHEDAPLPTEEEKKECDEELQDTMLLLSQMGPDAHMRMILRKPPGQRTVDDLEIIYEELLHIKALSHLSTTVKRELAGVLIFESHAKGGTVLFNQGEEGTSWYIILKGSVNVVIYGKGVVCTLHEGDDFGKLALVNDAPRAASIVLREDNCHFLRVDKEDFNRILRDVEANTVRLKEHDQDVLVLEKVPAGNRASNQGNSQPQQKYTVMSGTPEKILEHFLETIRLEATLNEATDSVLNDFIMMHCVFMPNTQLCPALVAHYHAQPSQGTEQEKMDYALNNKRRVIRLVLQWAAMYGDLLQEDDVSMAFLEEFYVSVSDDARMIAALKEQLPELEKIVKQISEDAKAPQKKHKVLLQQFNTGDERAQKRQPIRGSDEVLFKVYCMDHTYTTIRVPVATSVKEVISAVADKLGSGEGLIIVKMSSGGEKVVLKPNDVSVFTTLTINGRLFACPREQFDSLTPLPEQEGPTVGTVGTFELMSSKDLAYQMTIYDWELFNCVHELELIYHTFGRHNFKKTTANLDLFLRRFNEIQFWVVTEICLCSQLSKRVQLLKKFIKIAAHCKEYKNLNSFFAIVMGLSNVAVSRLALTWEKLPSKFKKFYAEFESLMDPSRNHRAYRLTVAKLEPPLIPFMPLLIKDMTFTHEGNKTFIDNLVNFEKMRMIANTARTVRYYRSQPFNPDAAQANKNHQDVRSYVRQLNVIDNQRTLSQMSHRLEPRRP

With `COC(=O)c1c(SC)nc2ccccc2c1OCc1cc(C)ccc1C`, the Potency result in experiment [1], in experiment [2], in experiment [3], in experiment [4], in experiment [5] and in experiment [6] was “inactive” each time.
Regarding `CC(C)c1c(Cl)c(O)c(-c2ccccc2)c(=O)n1-c1ccc(F)cc1`, the Potency in experiment [1] is 19 µM (active). The Potency entry in experiment [2], in experiment [3], in experiment [4], in experiment [5] and in experiment [6] was “inactive” throughout.
Take `Cc1cc2ccccn2c1C(=O)c1ccc(C#N)cc1`: the Potency entry in experiment [1], in experiment [2], in experiment [3], in experiment [4], in experiment [5] and in experiment [6] was “inactive” in each case.
In the case of `Cc1ccc2nc(-c3ccc(NC(=O)c4ccco4)cc3)[nH]c2c1`, the Potency result in experiment [1], in experiment [2] and in experiment [4] was “inactive” throughout. Further, the activation in experiment [3] is 7.16% [at 17.1 µM, percent relative to cAMP agonist control]; in experiment [6] it was 29.2% [at 30.8 µM]. Besides, the activity change, negative = inhibition in experiment [5] was -13% [at 30.8 µM].
As for `Cc1cc(C)n2[nH]c(=O)c(N=Nc3ccc(S(N)(=O)=O)cc3)c2n1`, the Potency result in experiment [1], in experiment [2], in experiment [3], in experiment [5] and in experiment [6] was “inactive” throughout. The Potency in experiment [4] was 84.9 µM (active).
For the compound `Cc1[nH]c(C)c2c(=O)n(Cc3ccc(Cl)cc3)ncc12`, the Potency entry in experiment [1], in experiment [2], in experiment [3], in experiment [5] and in experiment [6] was “inactive” throughout. Besides, in experiment [4], the Potency was 15.1 µM (active).
As to `CCOC(=O)c1ccc(-c2ccc(/C=C(\C#N)C(=O)Nc3c(C)cccc3Cl)o2)cc1`, the Potency in experiment [1] was 75.7 µM (active). Moreover, the Potency result in experiment [2], in experiment [3], in experiment [4], in experiment [5] and in experiment [6] was “inactive” throughout.
For `O=C1/C(=C/c2ccc(F)cc2)SC(=S)N1NS(=O)(=O)c1ccccc1`, the Potency in experiment [1] was 16.9 µM (active). For the same compound, the Potency entry in experiment [2], in experiment [3], in experiment [4], in experiment [5] and in experiment [6] was “inactive” in each case.
As for `CCN(CC)c1nc(SCC(=O)O)nc(N(CC)CC)n1`, the Potency result in experiment [1], in experiment [2], in experiment [3], in experiment [5] and in experiment [6] was “inactive” each time. For the same compound, the Potency in experiment [4] was 12 µM (active).
Consider `COc1cccc(OCCOc2ccc(/C=C3\C(=N)N4N=C(S(C)(=O)=O)SC4=NC3=O)cc2OC)c1`, for which the Potency in experiment [1] was 37.9 µM (active). Besides, the Potency result in experiment [2], in experiment [3], in experiment [4], in experiment [5] and in experiment [6] was “inactive” each time.
For the compound `CC(=O)N1CCc2cc(Br)cc(S(=O)(=O)NCCCN(C)Cc3ccccc3)c21`, the Potency entry in experiment [1], in experiment [2], in experiment [3], in experiment [5] and in experiment [6] was “inactive” throughout. For the same compound, in experiment [4], the Potency is 23.9 µM (active).
`CCCc1nc2ccccc2c(=O)n1/N=C/c1ccccc1O`: the Potency in experiment [1] was 37.9 µM (active). In addition, the Potency entry in experiment [2], in experiment [3], in experiment [4], in experiment [5] and in experiment [6] was “inactive” in each case.
In the case of `Nc1ncnc2nc(Sc3ccc(Cl)cc3)[nH]c12`, the Potency result in experiment [1], in experiment [2], in experiment [3], in experiment [4], in experiment [5] and in experiment [6] was “inactive” each time.
With `CCCc1cc(=O)oc2c3c(cc(OCC(=O)NCc4ccccn4)c12)OC(C)(C)CC3`, the Potency entry in experiment [1], in experiment [2], in experiment [3], in experiment [4], in experiment [5] and in experiment [6] was “inactive” throughout.
For the compound `Cc1cc(=O)n(C2CCS(=O)(=O)C2)[nH]1` (stereo not drawn), the Potency result in experiment [1], in experiment [2], in experiment [3], in experiment [4] and in experiment [5] was “inactive” throughout. In addition, in experiment [6], the Potency was 4.47 µM (active).
Regarding `CCOc1cccc(CC(=O)NCc2ccc3c(c2)CCN3C(C)=O)c1OCC`, the Potency entry in experiment [1], in experiment [2], in experiment [3], in experiment [4], in experiment [5] and in experiment [6] was “inactive” in each case.
As to `O=C(Cc1ccccc1)O/N=C1\CCCc2ccccc21`, the Potency entry in experiment [1], in experiment [2], in experiment [3], in experiment [4], in experiment [5] and in experiment [6] was “inactive” each time.
For `Cc1c(CCC(=O)O)c(=O)oc2cc(OCc3ccc(Br)cc3)ccc12`, the Potency result in experiment [1], in experiment [2], in experiment [3], in experiment [4], in experiment [5] and in experiment [6] was “inactive” in each case.
`O=C(OCc1c(-c2ccccc2)ncc2ccccc12)c1ccccc1C(F)(F)F`: the Potency result in experiment [1], in experiment [2], in experiment [3], in experiment [4], in experiment [5] and in experiment [6] was “inactive” throughout.
Consider `CCc1ccc(-c2nc(CS(=O)CC(=O)NCc3cccnc3)c(C)o2)cc1` (stereo not drawn), for which the Potency entry in experiment [1], in experiment [2], in experiment [3], in experiment [4], in experiment [5] and in experiment [6] was “inactive” throughout.
As for `Cn1c(Cc2cccs2)nnc1SCc1nc2ccccc2[nH]1`, the Potency entry in experiment [1], in experiment [2] and in experiment [4] was “inactive” in each case. The activation is 2.48% [at 17.1 µM, percent relative to cAMP agonist control] in experiment [3] and 30.7% [at 30.8 µM] in experiment [6]. Besides, the activity change, negative = inhibition in experiment [5] is -1.2% [at 30.8 µM].
In the case of `CCC(=O)Nc1ccc(C(=O)NNC(=O)c2ccc([N+](=O)[O-])cc2)cc1`, the Potency entry in experiment [1], in experiment [2], in experiment [3], in experiment [4], in experiment [5] and in experiment [6] was “inactive” throughout.
For the compound `COc1ccc(NC(=O)c2ccc(NC3=NC4CS(=O)(=O)CC4S3)cc2)cc1` (stereo not drawn), the Potency result in experiment [1], in experiment [2] and in experiment [4] was “inactive” in each case. Moreover, the activation in experiment [3] is 1.91% [at 17.1 µM, percent relative to cAMP agonist control]; in experiment [6], 0.693% [at 30.8 µM]. The activity change, negative = inhibition in experiment [5] is -1.99% [at 30.8 µM].
